Inconclusive results are not listed. A number with no mark means an inactive call. The source made the active and inactive calls. Calls come from the whole dose curve; as a rule, active = well fitted inhibition curve with a large enough effect in the repeat runs; inconclusive = weak or mixed curves; inactive = no such curve, though single readings can be large or run the other way.
% is set by controls: 0 for no effect and ±100 for the full control effect.

In the test the target is Estrogen receptor (Homo sapiens) (UniProt P03372). Description: qHTS assay to identify small molecule antagonists of the estrogen receptor alpha (ER-alpha) signaling pathway using the BG1 cell line in the presence of 0.1 nM 17-beta-estradiol (AID 1259244). Note: nearly all actives have a fitted effect of over 50% in size. To be noted: VM7Luc4E2 (BG1) ERE-luciferase, antagonist mode, 0.1 nM E2, 22 h; series mostly up to 92.4 µM. From the text: National Center for Advancing Translational Sciences [NCATS]
Estrogen receptor (Homo sapiens), sequence (P03372 whole entry, looked up): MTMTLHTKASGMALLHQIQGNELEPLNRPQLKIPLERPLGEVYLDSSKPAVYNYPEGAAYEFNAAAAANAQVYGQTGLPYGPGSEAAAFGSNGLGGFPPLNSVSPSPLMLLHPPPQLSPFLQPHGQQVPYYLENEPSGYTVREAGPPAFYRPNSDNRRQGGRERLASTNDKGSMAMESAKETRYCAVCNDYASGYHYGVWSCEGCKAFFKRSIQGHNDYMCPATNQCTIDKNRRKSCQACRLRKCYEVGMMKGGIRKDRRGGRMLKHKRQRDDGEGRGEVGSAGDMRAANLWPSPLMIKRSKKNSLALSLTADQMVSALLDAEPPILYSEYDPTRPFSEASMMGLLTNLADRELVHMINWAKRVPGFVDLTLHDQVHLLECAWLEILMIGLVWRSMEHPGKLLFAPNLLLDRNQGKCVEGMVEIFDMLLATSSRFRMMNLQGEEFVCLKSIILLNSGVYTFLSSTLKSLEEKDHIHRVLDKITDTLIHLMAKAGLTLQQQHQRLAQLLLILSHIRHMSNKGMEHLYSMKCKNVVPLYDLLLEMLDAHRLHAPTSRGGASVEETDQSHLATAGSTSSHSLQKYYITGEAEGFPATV
NIH Chemical Genomics Center [NCGC]
U.S. Environmental Protection Agency [EPA]
National Institutes of Environmental Health Sciences [NIEHS]
National Toxicology Program [NTP]
U.S. Food and Drug Administration [FDA]
Estrogen receptor (ER), a member of the nuclear hormone receptor plays an important role in development, metabolic homeostasis and reproduction. Two subtypes of ER, ER-alpha and ER-beta, have similar expression patterns with some uniqueness in both types. Endocrine disrupting chemicals (EDCs) and their interactions with steroid hormone receptors like ER causes disruption of normal endocrine function. Therefore, it is important to understand the effect of environmental chemicals in ER signaling pathway. For identifying ER antagonists, VM7Luc4E2 cell line was used to screen against Tox21 compound libraries.
VM7Luc4E2 cell line (provided by Denison MS, University of California) endogenously express full-length ER-alpha and is stably transfected with a plasmid containing four estrogen responsive elements (ERE) upstream of a luciferase reporter gene. The current screening for identification of ER-alpha inhibitors against Tox21 compound libraries used lower concentration (0.1 nM) of 17beta-Estradiol as a stimulator.
Tox21 Assay Protocol Summary:
VM7Luc4E2 cells were cultured in phenol red free assay medium containing 10% charcoal stripped FBS for 5 days prior to the assay. The cells were dispensed at 4,000 cells/well in 4 uL of assay medium into white wall/solid-bottom 1536-well plates (Corning Life Sciences, Corning, NY) using a Multidrop Combi (ThermoFisher Scientific, Waltham, MA) dispenser. After the assay plates were incubated at 37C and 5% CO2 for 24 hr, 23 nL of compounds dissolved in DMSO, positive controls or DMSO only was transferred to the assay plates by a Pintool station (Kalypsys, San Diego, CA). The transfer of compounds was followed by the addition of 1 uL of 0.1 nM (final concentration) agonist (17beta-Estradiol)/assay medium using a Flying Reagent Dispenser (FRD, Aurora Discovery, San Diego, CA). The plates were incubated at 37C and 5% CO2 for 22 hr. For luciferase reporter gene assay, 4 uL of ONE-Glo reagent (Promega Corporation, Madison, WI) was added to each well using the FRD and after 30 min incubation at room temperature luminescence intensity was measured using ViewLux plate reader (PerkinElmer, Shelton, CT).
`CCCC(=O)C(CC)Sc1ccoc1C` (stereo not given): the outcome was inactive.
Same read-out and setting: under `O=C(OOC(=O)c1ccccc1)c1ccccc1` stands “inactive”; under `COc1cc(OC)cc(OC)c1`, “inactive”.
Still for that read-out and setting: under `CCCCCCCCCCCCCC(=O)OCC` stands “inactive”; under `C=CC(C)(CCC=C(C)C)OC(=O)C(C)C` (stereo not given), “inactive”.
Same read-out and setting: with `N#CC1(N)CCCCC1` the entry was “inactive”; with `Cc1cc(C)c(C)c(C)c1`, “inactive”; with `CC1(C)S[C@@H]2[C@H](NC(=O)Cc3ccccc3)C(=O)N2[C@H]1C(=O)O` (tested in a mixture with another compound), “inactive”.
Consider `Cc1nc2ccc(Cl)cc2[nH]1`, for which the outcome was inactive.
As for `CCCC(=O)CC`, the result was inactive.
Still for that read-out and setting: with `Cc1ccc(O)c([N+](=O)[O-])c1` the entry was “inactive”.
In the case of `CC(=O)OC/C=C(/C)CCC=C(C)C`, the result was inactive.
Still for that read-out and setting: with `Cc1cc(C)c(N)c(Cl)c1` the entry was “inactive”.
The same measure, in the same setting: under `OCCC(F)(F)C(F)(F)C(F)(F)C(F)(F)C(F)(F)C(F)(F)F` stands “inactive”; under `Clc1ccc2c(c1)Nc1ccccc1S2`, “inactive”; under `COC(=O)N/N=C/c1c[n+]([O-])c2ccccc2[n+]1[O-]`, “inactive”.
Same read-out and setting: with `Nc1cc(S(=O)(=O)O)ccc1O` the entry was “inactive”; with `N#Cc1ccccc1C#N`, “inactive”.
For the compound `C[C@@H]1NC(=O)[C@@H](N)CNC(=O)[C@H](C2CCNC(N)=N2)NC(=O)/C(=C/NC(N)=O)NC(=O)[C@H](CNC(=O)C[C@@H](N)CCCN)NC1=O` (stereo not given in full), the activity change, negative = inhibition was 11.8% [at 0.349 µM].
As for `COC(=O)/C=C(\C)CCC=C(C)C`, the outcome was inactive.
On the same count and under the same terms, with `CC(O)C(CO)C(C)O` (stereo not given) the entry was “inactive”; with `CCCCC(CC)CCC(CC(C)C)OS(=O)(=O)O` (stereo not given), “inactive”; with `CC(=O)Oc1ccc(C(C)=O)cc1`, “inactive”.
In the case of `C[Si](C)(C)O[Si](O)(O)O`, the result was inactive.
Still for that read-out and setting: with `CC[C@@]1(c2ccccc2)NC(=O)N(C)C1=O` the entry was “inactive”; with `C[n+]1ccccc1/C=N/O`, “inactive”.
On the same count and under the same terms, under `Clc1cc(Cl)c(Cl)c(Cl)c1Cl` stands “inactive”.
Still for that read-out and setting: under `BrCCOc1ccccc1` stands “inactive”.
Turning to `O=C(CCBr)N1CCN(C(=O)CCBr)CC1`, the outcome was inactive.
`CC(=O)SC[C@@H](C)C(=O)N1CCC[C@H]1C(=O)N[C@@H](Cc1ccccc1)C(=O)O`: the result was inactive.
As for `N[C@H]1C(O)O[C@H](CO)[C@@H](O)[C@@H]1O` (stereo not given in full), the result was inactive.
On the same count and under the same terms, under `COC(=O)c1ccc(NC(C)=O)cc1OC` stands “inactive”; under `C[C@@H](CN1CC(=O)NC(=O)C1)N1CC(=O)NC(=O)C1`, “inactive”; under `CC(=O)/C=C/C=C1/C2CCC(C2)C1(C)C` (stereo not given), “inactive”.
The same measure, in the same setting: with `O=C1CCCc2c(O)cccc21` the entry was “inactive”.
With `C[C@@H]1CC[C@@]2(OC1)O[C@H]1C[C@H]3[C@@H]4CC[C@H]5C[C@@H](O)CC[C@]5(C)[C@H]4CC(=O)[C@]3(C)[C@H]1[C@@H]2C`, the activity change, negative = inhibition is 0.329% [at 8.39 µM].
On to `Cc1ccccc1OCC(=O)O`, for which the outcome was inactive.
On to `C=CCCCCCCCCCCCCCC`, for which the activity change, negative = inhibition was -1.96% [at 19 µM].
`CC(C)(C)C(=O)CC(=O)C(C)(C)C`: the result was inactive.
Same read-out and setting: with `CC(C)(C)C(=O)NCCCC(=O)O` the entry was “inactive”.

For the origin of these results see PubChem BioAssay (Tox21).
